An excerpt weighted towards active compounds, which were near 1.7% of everything screened.
ALOX12 inh: ALOX12 (human) lipoxygenase inhibition. P18054. purified 12hLO, xylenol orange hydroperoxide absorbance. Potency, µM (doses to about 108 µM), inactives show at the highest dose activity change, negative = inhibition, most hits filed as inhibitors. 580,000 compounds, 1.1% hits; note: % is set by controls: 0 for no effect and ±100 for the full control effect
Target sequence (P18054 whole entry, looked up): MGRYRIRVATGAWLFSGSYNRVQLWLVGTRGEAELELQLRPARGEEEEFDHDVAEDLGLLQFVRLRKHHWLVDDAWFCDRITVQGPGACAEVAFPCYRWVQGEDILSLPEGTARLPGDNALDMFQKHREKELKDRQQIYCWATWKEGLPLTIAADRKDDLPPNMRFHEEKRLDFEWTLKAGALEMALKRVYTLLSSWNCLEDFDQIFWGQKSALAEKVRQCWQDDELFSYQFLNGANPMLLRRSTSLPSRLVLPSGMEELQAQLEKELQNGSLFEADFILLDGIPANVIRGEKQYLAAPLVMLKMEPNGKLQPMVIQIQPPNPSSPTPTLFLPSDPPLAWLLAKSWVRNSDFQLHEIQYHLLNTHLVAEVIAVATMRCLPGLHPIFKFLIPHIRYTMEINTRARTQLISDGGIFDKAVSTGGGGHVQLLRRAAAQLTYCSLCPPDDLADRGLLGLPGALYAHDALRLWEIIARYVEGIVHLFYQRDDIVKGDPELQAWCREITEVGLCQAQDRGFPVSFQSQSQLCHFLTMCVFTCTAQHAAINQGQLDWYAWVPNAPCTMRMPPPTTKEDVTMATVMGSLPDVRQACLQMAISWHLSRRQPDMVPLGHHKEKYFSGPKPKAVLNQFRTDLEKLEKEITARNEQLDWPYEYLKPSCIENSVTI
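Hydroperoxide product was detected by ferrous iron/xylenol orange as the 573 to 405 nm absorbance ratio. Arachidonic acid at 40 uM (final) was turned over for 30 min at room temperature by 150 nM human 12hLO, pH 7.0 Hepes buffer, after 15 min compound preincubation.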
TrxR1 substrate: is turned over as a substrate by rat TrxR1; AID 588456; Potency, µM (doses to about 114 µM), inactives show at the top dose activity change, negative = substrate turnover; 390,000 compounds, 0.01% hits; purified TrxR1 substrate turnover, NADPH consumption readout; note: % is set by controls: 0 for no effect and ±100 for the full control effect; nearly all actives have a fitted effect of over 50% in size
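Rat TrxR1, dispensed at 90 nM, was prereduced with 400 uM NADPH (final) for 5 min at ~22 deg C, then incubated with compound 15 min before 400 uM selenite. A first-read NADPH fluorescence drop versus no-compound background flagged substrates.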
TrxR1 inh: blocks rat thioredoxin reductase 1 | O89049 | recombinant rTrxR1, NADPH fluorescence consumption, selenite substrate | Potency, µM (doses to about 114 µM), inactives show top-dose activity change, negative = inhibition, most hits filed as inhibitors | 390,000 compounds, 1% hits | AID 588453; note: % is set by controls: 0 for no effect and ±100 for the full control effect; nearly all actives have a fitted effect of over 65% in size
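Rat TrxR1 (90 nM in the dispensed reagent) was pre-reduced with 400 uM NADPH for 5 min at room temperature, then incubated with compound for 15 min. After 400 uM selenite was added, NADPH fluorescence (Ex 340/Em 450 nm) was followed for 8 min.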
mIDH1 inhibitor: blocks human mutant IDH1 R132H enzyme. AID 602179. 390,000 compounds, 0.093% hits. Potency, µM (highest dose often 76.6 µM), for inactives: at the top dose activity change, negative = inhibition, most hits filed as inhibitors. O75874. IDH1-R132H enzyme, NADPH consumption, diaphorase/resazurin fluorescence; note: % is set by controls: 0 for no effect and ±100 for the full control effect; nearly all actives have a fitted effect of over 65% in size
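IDH1-R132H (0.5 ug/mL) preincubated 30 min with compound, then NADPH (0.016 mM) and alpha-KG (2 mM) added; 80 min at RT, pH 7.5. Remaining NADPH coupled via diaphorase/resazurin to fluorescence (540/590 nm); concentration-response curves normalized to no-enzyme control.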
GRP78 ERSR act: induces the endoplasmic reticulum stress response in human glioma cells; U87-MG GRP78 promoter luciferase reporter, 16 h; Potency, µM, inactives show at the top dose activation, usual class: activators; 420,000 compounds, 0.02% hits; AID 602332; note: series mostly up to about 76 µM; % of control where 0% means no effect; nearly all actives have a fitted effect of over 35% in size
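Stably transfected U87-MG human glioma cells carrying a GRP78-based luminescent sensor were seeded at 1000 cells/well, pin-dosed with compounds and incubated 16 h. Luciferase reagent was then added, and end-point luminescence was read after 10 min at room temperature.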
Anesthetic bind: candidate novel general anesthetic via apoferritin binding. apoferritin/1-aminoanthracene competitive binding, fluorescence. AID 485281. Potency, µM (top dose mostly 77.5 µM), for inactives: at the highest dose activity change, negative = displacement, usual class: inhibitors. 350,000 compounds, 0.074% hits; note: % is set by controls: 0 for no effect and ±100 for the full control effect; nearly all actives have a fitted effect of over 20% in size
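Probe: 1-aminoanthracene (50% saturated, PBS). Protein: horse-spleen apoferritin, 10 uM. Incubation: 10 min, room temperature. Detection: 380 nm excitation, 535 nm emission. Analysis: normalized response, four-parameter Hill.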
* = called active by the depositor; ? = inconclusive; . = no result given; [ ] = remark or other dose. Calls come from the whole dose curve; as a rule, active = well fitted curve in the direction sought with a large enough effect; inconclusive = small, poorly fitted or top-dose-only effect, or another doubt; inactive = no such curve, though single readings can be large; an effect the other way counts as inactive or inconclusive. Potency is the fitted concentration of half-maximal effect.

SMILES | ALOX12 inh | TrxR1 substrate | TrxR1 inh | mIDH1 inhibitor | GRP78 ERSR act | Anesthetic bind
CS(=O)(=O)Oc1ccc2c(c1)O/C(=C\c1ccncc1)C2=O | -61% | . | . | . | . | .
COc1ccccc1-c1ccc2c(c1)C(C)(Cc1ccc(F)c(Cl)c1)C(=O)N2 (centres undefined) | ? | . | . | . | -11% | .
Oc1c(Br)cc(/C=N/n2c(-c3ccccc3)n[nH]c2=S)cc1Br | 22µM* | 9%[2.29 µM] | -13%[57.1 µM] | 13% | -4% | 0%
O=C(NC1CC1)c1ccc2nc(-c3ccco3)c(-c3ccco3)nc2c1 | . | -2% | 2.5µM* | . | -3% | .
CCn1nc(-c2ccccc2S(=O)(=O)NC(C)(C)C)nc1N(C)C | 6% | . | . | . | . | .
CCCn1cc2c3c(cccc31)CN(C(=O)c1cccc(F)c1)CC2 | 5% | . | . | . | . | .
CCc1ccccc1NC(=S)/N=C(\N)Nc1nc(C)c2cc(C)ccc2n1 | 35µM* | -4% | 5% | 8% | -3% | -6%
CC(NC(=O)/C=C/c1ccco1)c1nc2ccccc2n1Cc1cccc(Cl)c1 (centres undefined) | ? | -3% | 14µM* | -5% | -4% | -9%
COc1ccc(C(=O)Cn2cc([N+](=O)[O-])nc2C)cc1 | 7% | -2% | -7% | 0% | -2% | 5%
Cc1cc(C)cc(NC(=S)NCc2ccc3[nH]c4c(c3c2)CCCC4)c1 | 40µM* | 0% | -13% | -1% | -2% | -3%
O=C(NC(=S)Nc1ccc(S(=O)(=O)NC2CCCCC2)cc1)c1cccs1 | 16µM* | 3%[57.1 µM] | -59% | -7% | -5% | -7%
Cc1ccc(CN(C(=O)CCc2c[nH]c3ccccc23)C(C)C)o1 | 29% | . | . | . | . | .
NC(=O)NC(=O)CSc1nc(-c2ccccc2)c(-c2ccccc2)o1 | 11% | . | . | . | . | .
O=C(c1ccccc1)c1c2c(cc3sc4ccccc4[n+]13)-c1cccc3cccc-2c13 | 32µM* | -6% | ? | ? | -2% | 0%
COc1ccc(N(C(=O)Cc2cccs2)C(C(=O)NC2CCCC2)c2ccncc2)cc1 (centres undefined) | 9% | 12%[57.1 µM] | 21%[57.1 µM] | -2% | -1% | -1%
COc1cccc(NC(C)c2nc3scc(-c4cccs4)c3c(=O)[nH]2)c1 (centres undefined) | 13% | . | . | . | . | .
CCC1(O)CC2CN(CCc3c([nH]c4ccccc34)C(C(=O)OC)(c3cc4c(cc3OC)N(C=O)C3C(O)(C(=O)OC)C(OC(C)=O)C5(CC)C=CCN6CCC43C65)C2)C1 (centres undefined) | -16% | 9%[11.4 µM] | 11%[11.4 µM] | 7% | -6% | .
CCOC(=O)C1=C(c2ccc(OC)cc2)OC(N)=C(C#N)C1c1cccnc1 (centres undefined) | ? | -7% | 79µM* | 7% | -2% | -3%
COc1ccccc1C1CCN(Cc2ccc3ccccc3c2)CC1 | 14µM* | 9% | 21%[57.1 µM] | 6% | -7% | -11%
CC1=NOC(=O)/C1=C/c1ccc(O)cc1 | 16µM* | 1%[57.1 µM] | ? | -4% | -1% | -14%
O=C(NC1CCCC1)C(c1ccc(F)cc1)N(Cc1ccc(F)cc1)C(=O)CCl (centres undefined) | ? | -1% | 40µM* | -2% | -3% | -1%
Cc1oc(-c2ccccc2)nc1CSCC(=O)Nc1ccccc1C(F)(F)F | 24% | . | . | . | . | .
Cc1cc(S(=O)(=O)Nc2ccc(O)c(Sc3nc4ccccc4s3)c2)ccc1Cl | ? | 6% | 8% | ? | -4% | -22%
Cc1ccc(C)c(Cn2c(=O)n(C(C)C)c(=O)c3oc4ccccc4c32)c1 | -10% | -4% | -6% | -12% | -2% | -14%
CN(C)c1ccc(CN2CC[C@H](c3nc4ccc(C(F)(F)F)cc4[nH]3)C2)cc1 | -1%[176 µM] | . | . | . | . | .
SMILES | ALOX12 inh | TrxR1 substrate | TrxR1 inh | mIDH1 inhibitor | GRP78 ERSR act | Anesthetic bind
COCCNc1ncnc2c1CN(c1ccccc1F)C(=O)CN2C | 24% | . | . | . | . | .
O=C(Cc1ccc(Cl)cc1)N1CCC2(CC1)NC(=O)N(c1ccc(F)cc1)N2 | 2.5µM* | . | . | . | . | .
COc1ccc(CCNC(=O)CS(=O)Cc2nc(-c3ccccc3F)oc2C)cc1OC (centres undefined) | 1% | 24% | 50µM* | 2% | -3% | -2%
Cc1cccc(NC(=S)NC(=O)/C=C/c2ccco2)n1 | ? | -1%[57.1 µM] | -16%[57.1 µM] | 4% | 5% | ?
O=C(CCCl)Nc1cccc2cccnc12 | . | 9% | 13µM* | . | -11% | .
CC(C)(C)S(=O)N1Cc2cc(C(=O)N3CCOCC3)nc(-c3cccc(Br)c3)c2[C@@H]1CCO (some centres undefined) | 5µM* | . | . | . | -3% | .
CCOC(=O)C1=NNC2(CC(=O)N(c3cc(C)cc(C)c3)C2=O)C1 (centres undefined) | ? | -2% | 11% | -5% | 1% | -4%
Cc1ccc(NC(=S)NC(=O)c2ccc(F)cc2)cc1S(=O)(=O)Nc1ccccc1Cl | 5µM* | -2%[57.1 µM] | ? | -2% | 4% | -16%
CCc1ccc(CCC(=O)NNc2cccc(Cl)c2)cc1 | 16µM* | . | . | . | . | .
Cc1ccc2[nH]c(C(=O)OCC(=O)N(c3ccccc3)C(C)C)cc2c1 | 15% | . | . | . | . | .
COc1ccccc1-c1c(C)oc2cc(OC(=O)c3ccccc3)ccc2c1=O | 3% | . | . | . | . | .
COc1ccccc1Cc1c(-c2ccc(C)cc2)nc2ccc(Cl)cn12 | ? | . | . | . | 3% | .
CC1(C)Cc2c(C#N)c(N)sc(=S)c2CS1 | ? | 6%[57.1 µM] | 14µM* | 7% | -2% | ?
O=C(NNC(=S)NC(=O)c1ccccc1[N+](=O)[O-])c1ccccc1Cl | ? | -9% | -30% | -1% | -3% | -3%
Cc1cc(C)c(NC(=O)Cc2ccc(-n3c(C)nc4cccnc43)cc2)c(C)c1 | -5% | -9% | -8% | 2% | -4% | 9%
